Compound activity deposited in PubChem BioAssay by several laboratories.
Most compounds without a hit are left out; they make up all but 2% or so of the library.
VCAM1 TNFa inh: inhibitors of TNFa-induced VCAM1 expression, primary screen, imaging, HUVEC, TNFa stimulus, immunofluorescence | HUVEC TNFa-induced VCAM-1 immunofluorescence, high-content imaging | 95,000 compounds, 0.48% hits | inhibition, % at 2 µM;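 active means inhibition above the batch mean plus 3 SD, with images confirmed as a hit by eye, cut at about 37% in these data; inconclusive means inhibition above that limit but hit not confirmed in images; inactive means inhibition not above that limit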
E-sel TNF inh: E-selectin induction blockers in HUVEC – imaging, immunofluorescence, high content, primary screen. HUVEC TNFa-induced E-selectin immunofluorescence. 120,000 compounds, 0.71% hits. inhibition, % at 2 µM. AID 1246, 2008;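 active means inhibition above the batch mean plus 3 SD, and confirmed as a hit on visual image review, cut at about 43% in these data; inconclusive means passes the inhibition cutoff but fails visual image review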
cytoskel mod: modifiers of F-actin cytoskeleton organization, primary screen, imaging, HUVEC, phalloidin staining, high-content imaging | HUVEC TNFa F-actin phalloidin imaging | inhibition, % at 2 µM | 91,000 compounds, 0.18% hits;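 active means inhibition above the batch mean plus 3 SD and confirmed as a hit by visual image inspection, cut at about 30% in these data, passing the limit was not always enough; inconclusive means above the inhibition threshold but rejected on visual inspection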
PLAP act: PLAP enzyme activators, biochemical, luminescence, HTS. Alkaline phosphatase, placental type (Homo sapiens), P05187. purified PLAP enzyme, luminescent substrate read-out; active compounds read high. activation fold at 20 µM. 96,000 compounds, 1.2% hits. AID 696, 2007; in the data active means activation fold above about 2
Target sequence (P05187 whole entry, looked up): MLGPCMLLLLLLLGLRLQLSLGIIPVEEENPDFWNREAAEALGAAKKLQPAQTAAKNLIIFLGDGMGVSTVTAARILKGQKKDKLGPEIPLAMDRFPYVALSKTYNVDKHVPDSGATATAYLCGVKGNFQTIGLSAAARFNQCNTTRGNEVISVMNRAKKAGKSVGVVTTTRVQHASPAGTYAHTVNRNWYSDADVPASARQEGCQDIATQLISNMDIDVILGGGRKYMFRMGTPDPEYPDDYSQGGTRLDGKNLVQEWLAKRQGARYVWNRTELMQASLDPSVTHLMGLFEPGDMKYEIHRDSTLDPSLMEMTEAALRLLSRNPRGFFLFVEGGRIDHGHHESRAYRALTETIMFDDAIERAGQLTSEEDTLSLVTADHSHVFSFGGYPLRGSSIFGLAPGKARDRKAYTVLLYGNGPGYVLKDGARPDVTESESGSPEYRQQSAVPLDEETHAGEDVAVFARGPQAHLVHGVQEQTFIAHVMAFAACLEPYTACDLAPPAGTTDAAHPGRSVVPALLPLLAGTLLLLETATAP
HUVEC tox TNFa: cytotoxicity in TNFa-stimulated HUVEC, primary screen, cytotoxicity control for VCAM1 expression modulator project, imaging, Hoechst nuclei count. HUVEC TNFalpha-stimulated, Hoechst cell count. cell count reduction, % at 2 µM. 93,000 compounds, 0.17% hits. AID 848, 2007;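 active means cell count reduction exceeding the screen mean by over 5 SD, scaled to untreated wells per plate, cut at about 78% in these data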;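 further: cells counted after 24 h of TNF alpha exposure following the 1 h pretreatment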
A number is an active result; 0 = inactive; ? = inconclusive; - = no result shown.

SMILES	VCAM1 TNFa inh	E-sel TNF inh	cytoskel mod	PLAP act	HUVEC tox TNFa
CNC(=O)N(O)C1N(C)C(=O)N(CC(=O)OC)C1(C)C (centres undefined)	0	0	0	0	0
Cc1cc2c(C)c(C)c(=O)[nH]c2cc1N	0	0	0	0	0
COc1ccc(Cc2nc(-c3ccc(Br)cc3)no2)cc1	-	0	-	0	-
Cc1ccc(S(=O)(=O)Nc2cc(C(=O)NCCN3CCCC3)ccc2N2CCCCC2)cc1	73.9	-	0	0	87.6
N#C/C(=C\c1cc(Cl)cc(Cl)c1O)C(=O)NC1CCCCC1	0	100	0	0	0
O=C(Nc1cccc(O)c1)c1cc(S(=O)(=O)N2CCCC2)ccc1Cl	0	0	0	0	0
CCC(=O)c1ccc(N2CCOCC2)c(F)c1	0	56	0	-	0
CN1CCC(N(C)C(=O)c2cc(=O)c3ccccc3o2)CC1	-	0	-	-	-
COc1cc(C(=O)Oc2ccccc2/C=N/NC(=O)c2ccc(Cl)cc2Cl)cc(OC)c1OC	0	-	0	2.3	0
COCCCn1c(N)c(-c2nc3ccccc3n2C)c2nc3ccccc3nc21	0	0	-	2	0
COc1ccc(-c2cc(NCc3ccccn3)n3ncnc3n2)cc1	-	0	-	-	-
CCN(CC)c1ccc2cc(-c3nnc(-c4ccccc4)o3)c(=O)oc2c1	0	0	0	-	0
O=C(COC(=O)c1ccc(CSc2ccc(Cl)cc2)cc1)Nc1ccccc1	-	0	-	-	-
Cc1ccc(S(=O)(=O)NCC2CCC(C(=O)NCCCOC(C)C)CC2)cc1 (centres undefined)	-	0	-	-	-
O=C(Nc1cccc(-c2cn3ccccc3n2)c1)c1cnccn1	0	0	0	-	0
CCn1c(SCC(=O)Nc2oc(-c3ccccc3)c(-c3ccccc3)c2C#N)nnc1-c1cc(OC)cc(OC)c1	0	-	0	2.2	0
CCN(CC)S(=O)(=O)c1cc(NC(=O)CSc2nccn2C)ccc1C	-	0	-	-	-
CC(=O)c1nnn(-c2nc(N)nc(N(c3ccccc3)c3ccccc3)n2)c1C	0	60.7	0	0	0
Cc1ccc(-c2cc(C(F)F)n3ncc(C(=O)N4CCN(c5cccc(C)c5C)CC4)c3n2)cc1	0	0	0	0	0
S=C(Nc1ccccn1)c1ccccn1	0	0	0	2.4	0
COc1ccc(-c2n[nH]c(C)c2-c2ccc(Cl)cc2)c(O)c1	0	0	0	0	0
O=C(/C=N/O)NCc1ccncc1	0	0	0	0	0
COc1ccc(/C(C)=N/NC(=O)c2nc(C)cc(C)n2)cc1	0	0	-	2	0
CSCCC(NC(=O)OCc1ccccc1)C(=O)O (centres undefined)	97	0	0	-	0
O=C(C1CCCO1)N1CCN(c2c3c(nc4cc(-c5ccc(F)cc5)nn24)CCC3)CC1 (centres undefined)	0	64.7	0	0	0
SMILES	VCAM1 TNFa inh	E-sel TNF inh	cytoskel mod	PLAP act	HUVEC tox TNFa
COC(CNc1cc(=O)oc2ccccc12)OC	0	0	0	0	0
COC(=O)c1ccc(NC(=O)Cn2nnc3ccccc32)cc1	0	0	0	0	0
Cc1ccc(S(=O)(=O)Cn2nnnc2C(C(C)C)N2CCN(c3nc4ccccc4s3)CC2)cc1 (centres undefined)	50	0	0	-	0
CC1CN(Cc2ccccc2)C(C)CC1O (centres undefined)	-	0	-	-	-
COc1ccc(C(=O)Nc2nc(N3C(=O)c4ccccc4C3=O)n(-c3ccccc3)n2)cc1	0	0	-	2.2	0
Cc1nc2ncnn2c(N2CCCC(C(=O)Nc3ccc4c(c3)CCC4)C2)c1C (centres undefined)	-	0	-	2.1	-
COc1ccc(C2c3c(-c4ccccc4O)n[nH]c3C(=O)N2CCc2ccc(OC)c(OC)c2)cc1 (centres undefined)	0	0	0	2.8	0
COc1cc(CNCc2ccccn2)ccc1OCc1cccc(Cl)c1	0	-	0	0	0
NC1=NC2(CCN(Cc3ccccc3)CC2)n2c(nc3ccccc32)N1	0	-	0	2.6	0
COc1ccc(NC(=S)N2CCNC(=O)C2CC(=O)Nc2cccc(Cl)c2C)cc1 (centres undefined)	-	0	-	-	-
CCN(Cc1cc2cc(C)ccc2[nH]c1=O)C(=O)c1cccc(OC)c1	90	-	0	0	82
CCOc1ccccc1C(=O)Nc1ccccc1O	0	0	0	0	0
CCCC1=Nc2cc(C(=O)NCCCOCC)ccc2Sc2ccccc21	94.1	0	0	0	0
CCCCCCSc1nc(O)c(C2OC(=O)c3c2ccc(OC)c3OC)c(=O)n1-c1ccccc1 (centres undefined)	0	0	0	0	0
CCC(C)NC(=O)CSc1nnc(-c2cc(-c3cccs3)nc3ccccc23)o1 (centres undefined)	0	0	0	0	0
CCOc1cc(C2CC(=O)c3c(ccc4ccccc34)N2)ccc1O (centres undefined)	0	0	0	0	0
CCOc1cc(C(c2c(C)[nH][nH]c2=O)c2c(C)[nH][nH]c2=O)ccc1OCc1ccc([N+](=O)[O-])cc1	0	-	0	2.7	0
Cc1cc(C)nc(SCC(=O)Nc2ccc(S(=O)(=O)N3CCCCC3)cc2)n1	0	0	0	2.1	0
Cc1ccc(NC(=O)C2=C(c3ccccc3)S(=O)(=O)CCS2(=O)=O)cc1	-	78.7	-	-	-
CC(C)(C)NC(=O)CSc1nsc(SCC(=O)NC(C)(C)C)c1C#N	71.6	-	0	0	0
O=C1CC(N(Cc2cccs2)C(=O)Nc2ccccc2)C(=O)N1c1ccc(Cl)cc1 (centres undefined)	-	70	-	-	-
C=CCNC(=S)NNC(=O)c1csc(C)c1CC	0	0	0	2.1	0
CC(C)(Oc1ccc(Cl)cc1)C(=O)N/N=C/c1cn[nH]c1-c1ccccc1	0	0	0	2.8	0
Nc1ccccc1C(=O)NNc1ncc(C(F)(F)F)cc1Cl	0	0	0	2	0
CSc1nnc2n(C3CCCCC3)c(=O)c3c4c(sc3n12)CCCC4	-	-	-	0	-
SMILES	VCAM1 TNFa inh	E-sel TNF inh	cytoskel mod	PLAP act	HUVEC tox TNFa
O=C(CSCc1ccc(Cl)cc1)Nc1ccc2c(c1)OCCO2	0	0	0	0	0
COC(=O)c1ccccc1NC(=O)Cn1c(-c2nonc2N)nc2ccccc21	78.7	0	0	0	0
Cc1ccccc1NC(=O)c1ccc(CSc2ncccn2)cc1	0	60.8	0	0	0
CCOc1cc(C2c3c(n[nH]c3C)C(=O)N2c2ccc(Br)cc2)ccc1O (centres undefined)	0	0	0	2.3	0
CCN1C/C(=C\c2cccc([N+](=O)[O-])c2)C(=O)/C(=C/c2cccc([N+](=O)[O-])c2)C1	-	100	-	-	-
CCOc1cc(C(c2c(C)[nH][nH]c2=O)c2c(C)[nH][nH]c2=O)ccc1OC(=O)c1cccc([N+](=O)[O-])c1	0	0	0	0	0
COc1ccccc1-n1c(C)nc2cc(C(=O)NCCN3CCOCC3)ccc21	-	0	-	-	-
CCN1CCN(C(=S)c2ccc([N+](=O)[O-])cc2)CC1	-	0	-	-	-
COc1ccc(-c2[nH]ncc2-c2cnc(C)s2)c(O)c1	0	-	0	2.9	0
O=C(Nc1ccc2c(c1)OCO2)C1CCN(Cc2cnn(-c3ccccc3)c2-n2cccc2)CC1	0	0	0	2.9	0
COc1ccc(-c2csc(NC(=O)c3nc(-c4ccccc4)oc3C)n2)cc1	0	0	0	0	0
Cc1cc(N2CCOCC2)c2c(N)c(C)cc(C)c2n1	100	0	-	0	-
